This is part of a sample that, as a whole, favours compounds with a hit. Of some 83,000 tested, about 20% had one in any assay.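 Interpretation: 100, growth as untreated; towards 0, rising growth inhibition; 0, no net growth; 0 to -100, cell death. Compounds scoring below 10 were considered active.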 A number with no mark means an inactive call. The source made the active and inactive calls.
Columns and labels:
Assay in all cases: NCI-60 one-dose screen, 48 h (100 = growth as untreated, 0 = no growth, -100 = all killed)
Settings in all cases: 10 µM
SK-MEL-2 melanoma = tested on: SK-MEL-2 melanoma
EKVX NSCLC = tested on: EKVX NSCLC
UO-31 renal = tested on: UO-31 renal
TK-10 renal = tested on: TK-10 renal
ACHN renal = tested on: ACHN renal
CAKI-1 renal = tested on: CAKI-1 renal
A498 renal = tested on: A498 renal
CCRF-CEM leukemia = tested on: CCRF-CEM leukemia
MOLT-4 leukemia = tested on: MOLT-4 leukemia
SR leukemia = tested on: SR leukemia
RPMI-8226 leukemia = tested on: RPMI-8226 leukemia
OVCAR-8 ovarian = tested on: OVCAR-8 ovarian
OVCAR-5 ovarian = tested on: OVCAR-5 ovarian
OVCAR-4 ovarian = tested on: OVCAR-4 ovarian
SK-OV-3 ovarian = tested on: SK-OV-3 ovarian
IGROV1 ovarian = tested on: IGROV1 ovarian
OVCAR-3 ovarian = tested on: OVCAR-3 ovarian
HS 578T breast = tested on: HS 578T breast
NCI/ADR-RES ovarian = tested on: NCI/ADR-RES ovarian
SN12C renal = tested on: SN12C renal

Structure (SMILES)	growth (SK-MEL-2 melanoma)	growth (EKVX NSCLC)	growth (UO-31 renal)	growth (TK-10 renal)	growth (ACHN renal)	growth (CAKI-1 renal)	growth (A498 renal)	growth (CCRF-CEM leukemia)	growth (MOLT-4 leukemia)	growth (SR leukemia)	growth (RPMI-8226 leukemia)	growth (OVCAR-8 ovarian)	growth (OVCAR-5 ovarian)	growth (OVCAR-4 ovarian)	growth (SK-OV-3 ovarian)	growth (IGROV1 ovarian)	growth (OVCAR-3 ovarian)	growth (HS 578T breast)	growth (NCI/ADR-RES ovarian)	growth (SN12C renal)
O=c1cc(-c2ccccc2)oc2cc(OCCCNCc3ccccc3)cc(O)c12	-81.4% (active)	8.87% (active)	-9.86% (active)	37.3%	3.03% (active)	-24% (active)	-14.5% (active)	10.1%	-13% (active)	-24.8% (active)	-26.8% (active)	-90.5% (active)	75.5%	-16.2% (active)	30.1%	9.54% (active)	16.2%	-4.99% (active)	-77.9% (active)	
O=C1Nc2cc(Cl)ccc2/C1=C/c1cccc(OCc2ccc(Br)cc2F)c1	-20% (active)	10.5%		77.9%	30.8%	26.9%	60%	-15.9% (active)	0.0252% (active)		-20.1% (active)	-15.8% (active)	30.2%	39.1%	40.7%	20.2%	-39% (active)	-10.1% (active)	-35.1% (active)	17.6%
O=C(c1ccc(O)cc1)C1[C@H](c2ccccc2Br)[C@@H](c2ccccc2)NC12C(=O)Nc1ccc(Br)cc12 (stereo not given in full)		32%	35.8%	76.2%	37.9%	24.1%	80.5%	31.4%	11%		24.6%	48.6%	64.1%	51.4%	65.2%	18.4%	7.23% (active)	58.5%	64.9%	15.1%
CN1CCc2c(sc3ncnc(N/N=C/c4cn(-c5ccccc5)nc4-c4ccc(Cl)cc4)c23)C1		19.8%	15.4%	49.9%	21.7%	23.8%	94.1%	11.4%	18.2%	8.8% (active)	23.7%	-26.1% (active)	27%	-9.33% (active)	64%	1.89% (active)	-17.2% (active)	46.6%	-35.3% (active)	24.9%
CS(=O)(=O)Nc1ccc(-c2ccc3c(c2)ncn3-c2ccc(NC(=O)Nc3ccc(Br)cc3)cc2)cc1		-0.46% (active)	2.62% (active)	25.7%	4.12% (active)	2.14% (active)	-17% (active)	-14.9% (active)	-18.4% (active)		-24% (active)	17.1%	20.1%	18.1%	1.06% (active)	26.7%	5.29% (active)	0.433% (active)	59.8%	14.2%
COc1cccc(-c2nn(-c3ccccc3)cc2-c2ccnc(NCCCNC(=O)Nc3ccc(F)cc3)c2)c1		20.7%	17.7%	49.8%	20.6%	19.2%	58%	-26.7% (active)			-27.4% (active)	11.1%	27.1%	22.8%	3.71% (active)	15.8%	28.4%	-3.48% (active)	-35.6% (active)	23.6%
COC[C@@H](CC(C)C)N=C1NC(=O)/C(=C/c2ccc3ncsc3c2)N1		17.8%	-12.7% (active)	27.8%	6.22% (active)	4.39% (active)	-7.78% (active)		11.1%		4.92% (active)	13.7%		40.4%	-0.203% (active)	8.22% (active)	-38.4% (active)	11.6%	9.71% (active)	13.6%
Cc1noc2c(Cc3ccccc3)nn(CC(=O)N/N=C/c3ccc(Cl)cc3)c(=O)c12		72.9%	-40.5% (active)	4.87% (active)	-16.5% (active)	38.5%	-58.1% (active)	97.3%	102%	104%	75.5%	8% (active)	66%	-59.5% (active)	33.9%	41%	-31.8% (active)	4.07% (active)	53.2%	7.85% (active)
CC(=O)Nc1ccc(-c2cn(-c3cccc(C(=O)Nc4ccc(Cl)c(C(F)(F)F)c4)c3)nn2)cn1		-30.2% (active)	-56% (active)	-18% (active)	-52.5% (active)	-27.8% (active)	-63.1% (active)	30%	7.02% (active)		16.2%	-32.7% (active)	-17.8% (active)	-74.9% (active)	-3.46% (active)	-54% (active)	-75.9% (active)	-12% (active)	41.6%	-48.4% (active)
C=C1CCC2C3(C)COC(c4c(F)cccc4F)OC3CCC2(C)C1CC(O)C1=CCOC1=O (stereo not given)		85.7%	50%	105%	3.02% (active)	72.5%	134%	17.7%	53.7%	32.8%	12.6%	7.07% (active)	82.9%	60.2%	100%	59.3%	38.2%	76.1%	11.6%	34.9%
CCOC(=O)C1=C(N)N(c2ccc(C)cc2)C2=C(C(=O)CC(C)(C)C2)C1c1ccccc1OC (stereo not given)		92.2%	78.7%	107%	103%	97.7%	102%	99%	106%	92.1%	96.2%	110%		108%	103%	98.6%	118%	102%	99.7%	99.6%
O=C(CSc1ccc(-c2ccc(Cl)cc2)nn1)Nc1ccc(Cl)c(C(F)(F)F)c1		44.3%		66%	79.3%	61.3%	89.9%	44.9%	11%		66.8%	76.4%	79.6%	76.1%	75.4%	70.9%	69.3%	70.6%	27.9%	79.3%
Brc1ccc(/C=N/Nc2ncnc3sc4c(c23)CCN(Cc2ccccc2)C4)cc1		94.2%	73.9%	125%	56.5%	70%	117%	22.5%	46.2%		48.5%	3.8% (active)	99.9%	43.7%	107%	94.6%	33%	48.3%	68.8%	64.4%
CC(=O)NCC1=C(C)C=C2C(=O)[C@](C)(O)C3(CC3)C(C)=C21		-26.1% (active)	-32.2% (active)	-6.87% (active)	-37.4% (active)	-31.6% (active)	-70.4% (active)	51.9%			82.7%	-63.6% (active)	-28.8% (active)	-53% (active)	-58.5% (active)	-39.3% (active)	-19.9% (active)		-46.1% (active)	-74.7% (active)
O=C(CS(=O)(=O)c1oc(-c2ccc(Cl)cc2)nc1S(=O)(=O)c1ccc(Cl)cc1)N1CCOCC1		83.5%	-19.9% (active)	16.5%	-98.2% (active)	30.9%	134%	-34.6% (active)			-9.59% (active)	28.3%	38.3%	-8.45% (active)	92.8%	73.5%	6.83% (active)	76%	28.2%	55.3%
O=C(NCCCCC(c1ccc(F)cc1)c1ccc(F)cc1)NCCCc1cccnc1		27.4%	26.2%	46.2%	37.5%	29.8%	84.2%	-25.4% (active)			-42.1% (active)	11.4%		20.6%	23.6%	31.6%	26.5%	56.4%	12.9%	23.9%
CC(=O)OC[C@@]1(C)C2CC[C@]3(C)C(CC=C4C5CC(C)(C)CC[C@]5(C(=O)Nc5ccccc5)CC[C@]43C)[C@@]2(C)C[C@@H](OC(C)=O)[C@@H]1OC(C)=O (stereo not given in full)		26.8%	33.1%	53.1%	34.4%	37.2%	64.6%	29.7%	24.4%	17%	10.7%	32.7%	81.4%	33.4%	45.2%	45.1%	38.9%		31.2%	

Source: PubChem BioAssay (NCI)
